From PubChem BioAssay (NCATS)
“And” between values parts separate entries of the source, which are not always exact repeats. Equal values may be shown once. Results filed as inconclusive are left out. The source made the active and inactive calls. Calls follow the shape of the dose curve; as a rule, active = well fitted activation curve with a large enough effect; inconclusive = small, poorly fitted or top-dose-only effect; inactive = no such curve, though single readings can be large or run the other way.

Each compound was assayed against Cellular tumor antigen p53 (Homo sapiens) (UniProt P04637) (assay: Primary qHTS for small molecule compounds that upregulate eGFP-tagged delta133p53alpha (in N-terminal) cells. (AID 2060322; also: nearly all actives have a fitted effect of over 75% in size;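 as to activation: series mostly up to about 56 µM; 0% = DMSO vehicle and 100% = reference activator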)). Conditions: NCI-H358 eGFP-delta133p53alpha fluorescence, 24 h; activation: stronger effect = higher value.
Procedure, shortened: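 NCI-H358 cells pre-induced 24 h with 10 ng/ml doxycycline to express N-terminal eGFP-delta133p53alpha, then dosed 24 h at 37C without doxycycline; fixed, Hoechst-stained, GFP intensity by laser scanning cytometry, normalized to DMSO (0%) and 57.5 uM 5-azacytidine (100%).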
Potency is read from the fitted curve at half-maximal effect.

Cellular tumor antigen p53 (Homo sapiens), sequence (P04637 whole entry, looked up): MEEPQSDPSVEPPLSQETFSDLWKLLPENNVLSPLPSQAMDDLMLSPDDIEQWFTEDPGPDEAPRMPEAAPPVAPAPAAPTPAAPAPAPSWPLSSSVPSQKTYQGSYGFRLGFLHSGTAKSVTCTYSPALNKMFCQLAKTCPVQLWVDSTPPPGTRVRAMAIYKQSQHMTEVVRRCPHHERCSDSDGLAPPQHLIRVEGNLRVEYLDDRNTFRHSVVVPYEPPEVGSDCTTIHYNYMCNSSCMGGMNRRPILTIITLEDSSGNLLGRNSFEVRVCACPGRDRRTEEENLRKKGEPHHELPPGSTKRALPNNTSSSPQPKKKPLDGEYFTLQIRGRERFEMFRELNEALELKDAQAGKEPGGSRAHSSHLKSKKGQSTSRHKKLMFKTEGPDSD

Question: For `CCCCC(=O)O[C@]1(C(=O)CO)[C@@H](C)C[C@H]2[C@@H]3CCC4=CC(=O)C=C[C@]4(C)[C@@]3(F)[C@@H](O)C[C@@]21C`, which activation is on record?
Answer: 8.12% (inactive)

Question: With `NC(=O)c1ccc(-c2nc(-c3ccc4c(c3)OCCO4)c(-c3ccccn3)[nH]2)cc1` as the compound, how does the activation read?
Answer: -1.5% (inactive)

Question: Which activation does the source give for `COc1ccc(C(=O)CC(=O)c2ccc(C(C)(C)C)cc2)cc1` here?
Answer: -17.5% (inactive) and -8.43% (inactive)

Question: Which activation does the source give for `CN1C(=O)C[C@H](C(=O)N[C@@H](Cc2cnc[nH]2)C(=O)N2CCC[C@@H]2C(N)=O)NC1=O` here?
Answer: 8.59% (inactive)

Question: How did the activation turn out when `CC1(CN2CCC(n3c(=O)[nH]c4ccccc43)CC2)OCc2ccccc2-n2cccc21` (stereo not given) was run?
Answer: -25.4% (inactive) and -3.95% (inactive)

Question: How did the activation turn out when `COc1ccccc1C(=O)Nc1cc2c(cc1N1CCCCC1)n(C)c(=O)n2C` was run?
Answer: -12.3% (inactive)

Question: Which activation does the source give for `COc1ccc(-c2coc3cc(O)cc(O)c3c2=O)cc1` here?
Answer: 22.8% (inactive)

Question: For `N[C@H](CSC(c1ccccc1)(c1ccccc1)c1ccccc1)C(=O)O`, which activation is on record?
Answer: -3.21% (inactive)

Question: With `Nc1nccc(-c2ccc3noc(-c4ccc(Cl)cc4)c3c2)n1` as the compound, how does the Potency read?
Answer: 34.3 µM (active)

Question: With `O=C(/C=C/N1C[C@H]2C[C@@H]1CN2c1ccccn1)c1ccccc1O` as the compound, how does the activation read?
Answer: 21.2% (inactive)

Question: How did the activation turn out when `CCC(C)(C)C(=O)O[C@H]1C[C@@H](C)C=C2C=C[C@H](C)[C@H](CC[C@@H]3C[C@@H](O)CC(=O)O3)[C@H]21` was run?
Answer: -16.4% (inactive) and -15.4% (inactive)

Question: Which activation does the source give for `CCN(c1ccccc1)c1cc(NC)[n+](C)c(C)n1` here?
Answer: 3.67% (inactive)

Question: With `CC(=O)Oc1cc2c(s1)CCN(C(C(=O)C1CC1)c1ccccc1F)C2` (stereo not given) as the compound, how does the activation read?
Answer: 29.4% (inactive)

Question: Which activation does the source give for `CC(=O)O[C@]1(C(C)=O)CC[C@H]2[C@@H]3C=C(C)C4=CC(=O)CC[C@]4(C)[C@H]3CC[C@@]21C` here?
Answer: -26.8% (inactive)

Question: For `CCC(c1ccc(O)cc1)C(CC)c1ccc(O)cc1` (stereo not given), which activation is on record?
Answer: 3.07% (inactive)

Question: `CO[C@@H]1[C@H](N(C)C(=O)c2ccccc2)C[C@H]2O[C@]1(C)n1c3ccccc3c3c4c(c5c6ccccc6n2c5c31)C(=O)NC4` was tested. Which activation did it give?
Answer: 25.1% (inactive)

Question: For `CNC(=O)[C@H](Cc1ccccc1)NC(=O)[C@H](CC(C)C)[C@H](CSc1cccs1)C(=O)NO`, which activation is on record?
Answer: -8.09% (inactive)

Question: Which activation does the source give for `CN(C)c1ccc2cc(C(=O)N[C@@H](CCCN=C(N)CCl)C(=O)NCc3ccccc3)ccc2c1` here?
Answer: 2.27% (inactive)

Question: With `O=C1c2ccccc2-[n+]2ccc3c([nH]c4ccccc43)c21` as the compound, how does the Potency read?
Answer: 15.3 µM (active)

Question: How did the activation turn out when `N=C(N)c1ccc2cc(OC(=O)c3ccc(N=C(N)N)cc3)ccc2c1` was run?
Answer: -10.5% (inactive)

Question: For `CCOc1ccccc1N=Nc1c(C)[nH]n(-c2nc(-c3ccccc3)cs2)c1=O`, which activation is on record?
Answer: 25.3% (inactive)

Question: For `CC(=O)NC(CS)C(=O)O` (stereo not given), which activation is on record?
Answer: 60.6% (inactive)

Question: With `NCc1c[nH]c(=S)n1[C@H]1CCc2c(F)cc(F)cc2C1` as the compound, how does the activation read?
Answer: -19.4% (inactive)

Question: For `Nc1[nH]c(=O)ncc1F`, which activation is on record?
Answer: 10.9% (inactive) and -17.3% (inactive)

Question: `O=[N+]([O-])c1ccc(Nc2ccccc2-c2ccccc2)c2nonc12` was tested. Which Potency did it give?
Answer: 9.68 µM (active)

Question: Which activation does the source give for `CCOC(=O)c1c(C)n(C)c2ccc(O)cc12` here?
Answer: 6.69% (inactive) and -7.58% (inactive)

Question: How did the activation turn out when `CCCCCCCN(CC)CCCC(O)c1ccc(NS(C)(=O)=O)cc1` (stereo not given) was run?
Answer: 5.18% (inactive)

Question: With `CCN(CC)CCOc1ccc(Cc2ccccc2)cc1` as the compound, how does the activation read?
Answer: -6.69% (inactive) and 6.46% (inactive)

Question: Which activation does the source give for `CCOc1cc(N)c(Cl)cc1C(=O)NCC1CN(Cc2ccc(F)cc2)CCO1` (stereo not given) here?
Answer: -2.82% (inactive) and 4.36% (inactive)

Question: `CCCCOCCOc1nc(-c2ccc(C(=O)O)c(F)c2)sc1C` was tested. Which activation did it give?
Answer: 13.4% (inactive)

Question: `NC(=O)c1ccc(I)c([N+](=O)[O-])c1` was tested. Which activation did it give?
Answer: 13.8% (inactive)

Question: Which activation does the source give for `C[C@]12CC[C@@H]3c4ccc(O)cc4C[C@@H](CCCCCCCCCS(=O)CCCC(F)(F)C(F)(F)F)[C@H]3[C@H]1CC[C@H]2O` (stereo not given in full) here?
Answer: -2.43% (inactive)

Question: For `COC(=O)C[C@](O)(CCCC(C)(C)O)C(=O)O[C@@H]1C(OC)=C[C@]23CCCN2CCc2cc4c(cc2[C@H]13)OCO4`, which activation is on record?
Answer: -1.17% (inactive)

Question: `Oc1ccc(C2=Cc3ccc(O)cc3OC2)cc1` was tested. Which activation did it give?
Answer: 5.86% (inactive)

Question: With `COc1cc([C@H]2Oc3cc([C@H]4Oc5cc(O)cc(O)c5C(=O)[C@@H]4O)ccc3O[C@@H]2CO)ccc1O` as the compound, how does the activation read?
Answer: -20.1% (inactive)

Question: With `COc1cccc([C@@H](C)NCCCc2ccccc2Cl)c1` as the compound, how does the activation read?
Answer: -21.4% (inactive)

Question: Which activation does the source give for `CC(NCCc1ccc(O)cc1)C(O)c1ccc(O)cc1` (stereo not given) here?
Answer: -5.46% (inactive)

Question: How did the activation turn out when `O=c1[nH]c(=O)n([C@H]2C[C@H](O)[C@@H](CO)O2)cc1I` was run?
Answer: -6.69% (inactive)

Question: With `CCCn1c(=O)c2[nH]c(C34CC5CC3C[C@@H](C5)C4)nc2n(CCC)c1=O` as the compound, how does the activation read?
Answer: 31.9% (inactive)

Question: For `CC[C@@H](C)[C@H](NC(=O)[C@H](CC1CCCCC1)NC(=O)c1ccno1)C(=O)N1CCC2(CCc3ccccc32)CC1`, which activation is on record?
Answer: 0.928% (inactive) and 1.43% (inactive)
